This is an account of results in PubChem BioAssay (NCATS).

A number with no mark means an inactive call. The call rests on the fitted dose curve; in most records, active means well fitted inhibition curve with a large enough effect; inconclusive means small, poorly fitted or top-dose-only effect; inactive means flat fitted curve, though single readings scatter. Where a SMILES comes first, the peptide text is derived from it.

The subject of the experiment is Nanoluciferase (engineered Oplophorus gracilirostris luciferase). The experiment can be described thus: Primary Nanoluciferase (NLuc) qHTS assay for identification of artifact compounds. (AID 1845222).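 Further: NLuc secreted into diluted conditioned medium of S16 cells; 0% = DMSO and -100% = no enzyme.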 Particulars: NLuc-conditioned medium, Nano-Glo luminescence, 5 min; series mostly up to 54.1 µM; activity, negative = inhibition: at the top concentration. The method, boiled down:
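Using secreted nanoluciferase in S16 culture medium (0.22 um filtered, 1:55 dilution), compounds were preincubated 15 min at RT. Signal was generated with Nano-Glo reagent (1:100) over 5 min.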
(Quantitative high-throughput screening tests each substance at several concentrations.)
Regarding `C=C[C@H]1[C@H](O[C@@H]2O[C@H](CO)[C@@H](O)[C@H](O)[C@H]2O)OC=C(C(=O)OC)[C@H]1CC=O`, the “activity, negative = inhibition” value is 3.64%.

For the compound `C[C@@H]1CC[C@]2(C(=O)O[C@@H]3O[C@H](CO[C@@H]4O[C@H](CO)[C@@H](O[C@@H]5O[C@@H](C)[C@H](O)[C@@H](O)[C@H]5O)[C@H](O)[C@H]4O)[C@@H](O)[C@H](O)[C@H]3O)CC[C@]3(C)C(=CCC4[C@@]5(C)C[C@@H](O)[C@H](O)[C@@](C)(CO)C5CC[C@]43C)C2[C@H]1C` (stereo partly specified), the activity, negative = inhibition is 0% [at 11.6 µM]. On to `CC1=CC(=O)C(=C(C)C)CC2C(C)(O)CCC12O` (stereo unspecified), for which the “activity, negative = inhibition” value was 1.47%. As to `COc1cc(CO)ccc1O[C@@H]1O[C@H](CO)[C@@H](O)[C@H](O)[C@H]1O`, the “activity, negative = inhibition” value was 1.01%. In the case of `CC1=C(C(=O)OC2OC(COC3OC(CO)C(O)C(O)C3O)C(O)C(O)C2O)C(C)(C)CCC1` (stereo unspecified), the “activity, negative = inhibition” value was 2.9% [at 25.7 µM]. The figure for `Cc1cn(-c2cc(NC(=O)c3ccc(C)c(Nc4nccc(-c5cnccn5)n4)c3)cc(C(F)(F)F)c2)cn1` is -0.553%.

With `C=C1CC/C=C(/C(=O)O)CCC2C1CC2(C)C` (stereo unspecified), the “activity, negative = inhibition” value is 1.29%.

Take `C=CC(C)(O)C1CC2C3(C)CCCC(C)(C)C3C(O)C(O)C2(C)O1` (stereo unspecified): the “activity, negative = inhibition” value was -0.618%. The figure for `Cc1occc(=O)c1O[C@@H]1O[C@H](COC(=O)CC(C)(O)CC(=O)O)[C@@H](O)[C@H](O)[C@H]1O` (stereo partly specified) is -1.1% [at 25.7 µM]; for `CSCC[C@H](NC(=O)[C@H](CO)NC(=O)[C@H](CCC(=O)O)NC(C)=O)C(=O)N[C@H](C=O)CC(=O)O` (Ac-ESMD-aldehyde) it is 3.03% [at 11.6 µM]; for `Cc1cn(C[C@H](N)C(=O)O)c(=O)n(Cc2ccsc2C(=O)O)c1=O` it is 0%.
